HT1080 IDH1KD tx: toxicity to HT-1080 IDH1 knockdown cells (counter line); actives 2% (n = 360,000); HT-1080 IDH1 knockdown viability, ATP luminescence, 48 h; Potency, µM (titrated, usually from 46.1 µM), most hits filed as cytotoxic
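IDH1KD HT-1080 cells, 750/well, RPMI + 5% FBS; compound pinned after 2 h settling; 48 h, 37 °C; CellTiter-Glo luminescence; % activity normalised to DMSO and no-cell wells; curves fitted, classed by r2 and efficacy.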
HepG2 tox: HepG2 cytotoxicity, counter-screen for TGF-b inhibitors; HepG2 CAGA-GFP viability, ATP luminescence, 18 h; Potency, µM (series often up to 46.1 µM), actives largely listed as cytotoxic; actives 0.76% (n = 410,000); AID 588856
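CellTiter-Glo luminescence gave cytotoxicity after 18 hours at 37 degrees C. The cells were HepG2 CAGA-GFP in 1% FBS DMEM, stimulated with 500 pg/mL TGF-beta after compound addition. %Activity was normalised to no-cell wells (complete cell-killing) and DMSO (no toxicity), and curves were fitted and classified.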
HT1080-NT tox: kills 2HG-producing HT-1080-NT fibrosarcoma cells. HT-1080-NT fibrosarcoma viability, CellTiter-Glo ATP luminescence, 48 h. Potency, µM (top dose mostly 46.1 µM), actives largely listed as cytotoxic. actives 1.6% (n = 360,000);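 further: NT is the 2HG producing partner of a matched IDH1 knockdown line; nearly all actives have a fitted effect of over 55% in size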
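Viability of the 2HG-overproducing fibrosarcoma line after 48 hours of compound exposure at 37 degrees C was determined by luminescence with CellTiter-Glo, and concentration-effect curves were then fitted and categorized.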
IL-1B inflam inh: inflammasome signaling inhibition, IL-1 beta readout; AID 743279; activity change, % at 57.5 µM; THP-1 LPS/ATP IL-1B secretion, AlphaLISA, 16 h; hits give low values; actives 4.7% (n = 360,000); in the data active means activity change below about -50%; inconclusive means mostly about -30% to -49%
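Secreted IL-1B measured by AlphaLISA bead assay after 16 h compound exposure of THP-1 cells; compounds (final up to 57.5 uM) added 1 h before LPS (250 ng/mL) and ATP (1.25 mM) stimulation; lower signal means less secretion.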
TGFb SMAD3 inh: inhibitors of TGF-b signaling | HepG2 CAGA-GFP TGF-b/SMAD3 reporter, GFP fluorescence, 18 h; TGF-beta stimulated, 500 pg/mL final | Potency, µM (top dose mostly 46.1 µM), actives largely listed as inhibitors | actives 1.2% (n = 410,000) | AID 588855; further: nearly all actives have a fitted effect of over 65% in size
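TGF-beta reporter screen: HEPG2 CAGA-GFP, 1% FBS, 500 pg/mL TGF-beta final, 18 h; per-cell GFP summed per well; curves fitted and categorized by class.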
Giardia kill: Giardia lamblia killing. Giardia lamblia trophozoite viability. activity change, % at 7.66 µM, hits read low. actives 0.15% (n = 340,000); in the data active means activity change below about -80%; inconclusive means between about -30% and that limit;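 further: parasites exposed to compound for two days anaerobically before the ATP read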
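Anaerobic 48 hrs incubation at 37 deg C of 100 trophozoites/well with test compounds; ATPLite 1-Step luminescence, 15-30 min RT, reports cellular ATP as viability.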
Of the large screens only hits and unclear results are named; the others gave an inactive call. Shown are actives, neighbours in structure and some others; about 6.5% of the full set was active somewhere. Unless noted, the call rests on the fitted dose curve; in most records, active means well fitted curve in the direction sought with a large enough effect; inconclusive means small, poorly fitted or top-dose-only effect, or another doubt; inactive means no such curve, though single readings can be large; an effect the other way counts as inactive or inconclusive.

O=c1c2ccccc2cnn1-c1ccc2ccccc2c1	none
CCOc1cc(CNC(=O)CN2CCSc3ccccc32)cc(OCC)c1OCC	none (no result: HT1080 IDH1KD tx, HT1080-NT tox, IL-1B inflam inh, Giardia kill)
CN(C)Cc1nc2c([nH]1)c(=O)n(C)c(=O)n2C	none
O=C(CCSCc1cccc(Cl)c1)NCc1ccccc1Cl	none (no result: HT1080 IDH1KD tx, HT1080-NT tox, IL-1B inflam inh, Giardia kill)
COc1ccc([N+](=O)[O-])cc1NS(=O)(=O)c1cc(C(=O)N2CCN(C)CC2)ccc1OC	none
CC(=O)c1ccc(Nc2nc(C(N)C3CCCCC3)cs2)cc1 (configuration not stated)	HT1080-NT tox inconclusive (no result: IL-1B inflam inh, Giardia kill)
C/C(=N/NC(=O)CCC(=O)Nc1ccc(Br)cc1)c1ccc(Br)cc1	none
CCCC[C@H](CN[C@@H](CNC)[C@H](C)CC)NCCC12CCC(CC1)C2	HT1080 IDH1KD tx inconclusive, HT1080-NT tox inconclusive, IL-1B inflam inh -67.6, TGFb SMAD3 inh inconclusive
Cc1[nH][nH]c(=O)c1C(c1c(C)[nH][nH]c1=O)c1cn(Cc2ccc(Cl)c(Cl)c2)c2ccccc12	HT1080 IDH1KD tx inconclusive, IL-1B inflam inh -98, TGFb SMAD3 inh 13µM
Cc1csc(N/N=C/c2ccccn2)n1	HT1080 IDH1KD tx inconclusive, HT1080-NT tox inconclusive, IL-1B inflam inh -100, TGFb SMAD3 inh inconclusive
C=C1[C@@H](O)[C@@H]2O[C@]3(CC[C@H](/C=C/[C@@H](C)[C@@H]4CC(C)=CC5(O[C@H](C[C@@](C)(O)C(=O)OC)CC[C@H]5O)O4)O3)CC[C@H]2O[C@@H]1[C@@H](O)C[C@H](C)[C@H]1OC2(CCCCO2)CC[C@H]1C (some centres not stated)	HT1080 IDH1KD tx 1.2µM, HT1080-NT tox 0.65µM, TGFb SMAD3 inh 0.89µM
Cc1nc(-c2ccc(S(=O)(=O)Nc3ccc(Br)cc3Cl)s2)cs1	TGFb SMAD3 inh inconclusive
Cc1nc(-c2ccc(NC(=O)c3ccccc3Br)cc2)cs1	IL-1B inflam inh -52
CCN(CC(=O)Nc1ccc(NC(C)=O)cc1)C(=O)CCCc1nc2ccccc2s1	none
Cc1ccc2c(c1)-c1c(cnc3cc(-c4ccccc4)nn13)CO2	none (no result: HT1080 IDH1KD tx, HT1080-NT tox, IL-1B inflam inh, Giardia kill)
CCOc1cc(/C=N/NC(=O)CN2CCOCC2)ccc1OCc1ccccc1	none
COc1ccc(-c2nc(CS(=O)CC(=O)NCc3ccc(F)cc3)c(C)o2)cc1OC (configuration not stated)	TGFb SMAD3 inh inconclusive (no result: HT1080 IDH1KD tx, HT1080-NT tox, IL-1B inflam inh, Giardia kill)
Cc1cccc(-c2cc3nc4c(c(N5CCOCC5)n3n2)CCCC4)c1	HT1080 IDH1KD tx inconclusive, HT1080-NT tox inconclusive, TGFb SMAD3 inh inconclusive
Cc1ccc(NC(=O)CCl)cc1S(=O)(=O)N1CCCCCC1	HT1080 IDH1KD tx 8.2µM, HT1080-NT tox 16µM, IL-1B inflam inh -87, TGFb SMAD3 inh inconclusive
Cc1cc(S(=O)(=O)ON2C(=O)c3ccccc3C2=O)ccc1F	none
COc1ccc(CCN(C(=O)C(F)(F)F)C(C(=O)NC2CCCC2)c2cccs2)cc1 (configuration not stated)	HT1080 IDH1KD tx inconclusive, HT1080-NT tox 8.91µM, TGFb SMAD3 inh inconclusive
COc1cc(/C=N/Nc2nc3ccccc3[nH]2)cc(OC)c1O	HT1080 IDH1KD tx inconclusive, IL-1B inflam inh -99.0, TGFb SMAD3 inh inconclusive
Cc1ccc(C(=O)c2coc3c2C(=O)C(=O)c2ccccc2-3)cc1	HT1080 IDH1KD tx inconclusive, HepG2 tox 11µM, HT1080-NT tox inconclusive, TGFb SMAD3 inh inconclusive
O=C(NCc1ccccc1)c1cccc(COc2ccccc2Cl)c1	IL-1B inflam inh -63
CCn1cc(CNCc2cn(C)nc2-c2ccc(C3CCCCC3)cc2)cn1	HT1080 IDH1KD tx 21µM, HT1080-NT tox 15µM, IL-1B inflam inh -63, TGFb SMAD3 inh inconclusive
C=C(C)COc1ccc(-c2[nH]ncc2-c2ccc(OC)c(OC)c2)c(O)c1	HT1080 IDH1KD tx 4.61µM, HT1080-NT tox 7.31µM, TGFb SMAD3 inh inconclusive
Cc1nc2cc(-c3ccccc3)sc2c(=O)n1N	HT1080 IDH1KD tx 3.7µM, HepG2 tox 7.1µM, HT1080-NT tox 3.7µM, Giardia kill inconclusive
NNC(=O)c1ccc(COc2cccc3ccccc23)cc1	none
Cc1cc(C(=O)CSc2nc(N)cc(=O)[nH]2)c(C)n1CCc1ccc(F)cc1	HT1080 IDH1KD tx 26µM
CC(/C=C1\SC(=S)N(NC(=O)c2ccncc2)C1=O)=C\c1ccccc1	IL-1B inflam inh -79
